High-throughput results: PubChem, National Center for Advancing Translational Sciences (NCATS)
Many of the other results were omitted from the sample, so hits are more common in it than they were.
AmpC detergent = inhibitors of E. coli AmpC beta-lactamase with detergent. P00811. AmpC hydrolysis of nitrocefin, absorbance 480 nm, 0.01% Triton. Potency, µM (doses to about 114 µM), inactives show top-dose activity change, negative = inhibition, most hits filed as inhibitors. hit rate 0.041% among 370,000. AID 485294;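 note: potency is the fitted concentration of half-maximal effect; 0% = no-compound wells and -100% = no-enzyme wells; nearly all actives have a fitted effect of over 25% in size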
Target sequence (P00811 whole entry, looked up): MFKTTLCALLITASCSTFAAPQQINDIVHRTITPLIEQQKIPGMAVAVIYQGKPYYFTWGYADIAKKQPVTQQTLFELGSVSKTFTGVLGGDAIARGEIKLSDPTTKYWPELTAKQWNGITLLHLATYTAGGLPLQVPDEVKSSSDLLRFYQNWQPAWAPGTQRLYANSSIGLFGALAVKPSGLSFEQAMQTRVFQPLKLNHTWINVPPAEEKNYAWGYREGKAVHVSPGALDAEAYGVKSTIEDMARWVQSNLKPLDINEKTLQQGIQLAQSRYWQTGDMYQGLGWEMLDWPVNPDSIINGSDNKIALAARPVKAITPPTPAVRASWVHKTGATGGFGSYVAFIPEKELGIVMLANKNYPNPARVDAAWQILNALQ
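20 mM phosphate pH 7.0 + 0.01% (detergent screen) or 0.0001% Triton X-100; 5.3 nM AmpC reagent; cpd preinc 15 min RT; nitrocefin (800 uM stock) to start; A480 q20 s × 4 min; Activity was normalised to no-enzyme and no-compound control wells.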
SARS PLP yeast = inhibitors of SARS-CoV papain-like protease in yeast. S. cerevisiae expressing SARS-CoV PLpro, growth rescue. Potency, µM (series often up to 32.9 µM), for inactives: at the highest dose activity, positive = growth rescue, most hits filed as activators. hit rate 0.19% among 330,000. AID 485353; calls by dose curve; note: potency is the fitted concentration of half-maximal effect; 0% is about no effect; nearly all actives have a fitted effect of over 55% in size
Shiga inhibitor = inhibitors of Shiga toxin in Vero cells; hit rate 9.2% among 290,000; Vero cells, Shiga toxin protein synthesis inhibition reporter; AID 2315; inhibition, % at 38.7 µM; in the data active = inhibition mostly above about 28%, no sharp cut-off; inactive = mostly below about 43%; note: 0% is about no effect
AMA1-RON2 inh = AMA1-RON2 (P. falciparum) interaction inhibition; AlphaScreen AMA1-biotinylated RON2 peptide binding; Potency, µM (series often up to 58.2 µM), for the others: top-dose activity change, negative = inhibition, usual class: inhibitors; hit rate 0.2% among 360,000;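 note: potency is the fitted concentration of half-maximal effect; 0% = vehicle wells and -100% = peptide control; nearly all actives have a fitted effect of over 45% in size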
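AMA1 (3D7) with his tag at 25 nM final met compounds first, then biotinylated RON2 peptide at 25 nM; detection used donor plus acceptor beads, 10 µg/mL apiece, read by AlphaScreen after 30 min at room temperature.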
Cycloheximide cs = affects cycloheximide protein synthesis inhibition readout, counter-screen; cell reporter, cycloheximide protein synthesis inhibition counterscreen; max response, %; hit rate 12% among 300,000; AID 2314; in the data active = max response mostly above about 13%, no sharp cut-off; inactive = mostly below about 14%; note: read at 38.3 µM for the half of the compounds with a filed dose; 0% is about no effect
AmpC inh no detg = blocks E. coli AmpC beta-lactamase in detergent-free assay | hit rate 0.52% among 330,000 | AID 485341 | AmpC nitrocefin hydrolysis, absorbance 480 nm, 0.0001% Triton | P00811 | Potency, µM (highest dose often 57.1 µM), without a hit: at the highest dose activity change, negative = inhibition, hits mostly inhibitors;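 note: potency is the fitted concentration of half-maximal effect; plate controls were no compound for no effect and no enzyme for full effect; nearly all actives have a fitted effect of over 20% in size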
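20 mM phosphate pH 7.0 + 0.01% (detergent screen) or 0.0001% Triton X-100; 5.3 nM AmpC reagent; cpd preinc 15 min RT; nitrocefin (800 uM stock) to start; A480 q20 s × 4 min; Activity was normalised to no-enzyme and no-compound control wells.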
The depositor's hits bear a star; ? = inconclusive; . = no result shown; [ ] = another dose, or the depositor's remark. Unless noted, calls come from the whole dose curve; as a rule, active = well fitted curve in the direction sought with a large enough effect; inconclusive = small, poorly fitted or top-dose-only effect, or another doubt; inactive = no such curve, though single readings can be large; an effect the other way counts as inactive or inconclusive.

SMILES | AmpC detergent | SARS PLP yeast | Shiga inhibitor | AMA1-RON2 inh | Cycloheximide cs | AmpC inh no detg
Cc1ccc(Nc2nc(N)nc(CN3CCc4ccccc4C3)n2)cc1 | 2% | 4% | 7 | -25% | 10 | -20%
COc1ccc(/C=C/CN2CCN(Cc3ccccc3)C(CCO)C2)cc1 (configuration not stated) | 1% | 0% | 2 | 2% | -1 | 61%
COC(=O)NNC(=O)COc1ccc2ccccc2c1Br | -16% | -5% | 17 | 11% | 12 | -12%
CCOC(=O)NC1(Nc2ccc(Cl)cn2)Oc2ccccc2O1 | ? | 1% | 34 | . | 8.1* | -21%
CC(C)N(C(=O)Nc1ccc2nccnc2c1)C(C)C | -3% | -1% | 41 | 6% | 25 | -18%
CCc1c(C(=O)Nc2ccc(OC)cc2)[nH]c(C)c1C(C)=O | ? | -7% | 29* | 34% | 21* | -35%
O=C(NN=Cc1ccc2c(c1)OCO2)c1ccc([N+](=O)[O-])cc1 | . | . | . | -2% | . | .
CCOC(=O)c1ccc(-c2ccc(/C=N/NC(=O)CN(c3ccccc3Br)S(C)(=O)=O)o2)cc1 | 2% | 9% | 56* | 10% | 36* | -36%
O=C(N/N=C/c1ccco1)c1ccc(N2CCCC2=O)cc1 | -4% | -26% | 11 | 3% | 0 | -38%
CN1CCSc2ccc(C(=O)Nc3cccc(F)c3)cc21 | 1% | -3% | 53* | -15% | 55* | -42%
COc1ccccc1NC(=O)/C(C#N)=C/c1ccncc1 | -4% | -3% | -13 | -18% | -2 | -1%
COCCNC(=S)N1CCN(c2nc3ccccc3s2)CC1 | 0% | 0% | 93 | -3% | 32* | 77%
O=C(CSc1nncs1)Nc1ccc2c(c1)OCO2 | -3% | 0% | 54 | 7% | 25* | -20%
Cc1cc(C(=O)COC(=O)c2ccccc2NCCO)c(C)n1CC1CCCO1 (configuration not stated) | 5% | -2% | 112* | 3% | 89* | 136%
CCC1CCCCN1C(=O)/C=C/c1ccc2c(c1)OCO2 (configuration not stated) | -7% | 3% | 38 | 0% | 9.8* | -7%
COc1ccc(C(=O)Nc2ccccc2C(=O)O)cc1Cl | -15% | -12% | 66* | -13% | 27* | -15%
CC(C)C(=O)Nc1ccccc1N1CCN(S(C)(=O)=O)CC1 | 1% | -1% | -4 | ? | -3 | 0.28µM*
CC(=O)N1c2ccccc2Oc2cc3ccccc3cc21 | ? | -37% | 53 | 0% | 26* | -18%
CCCN(CCC)S(=O)(=O)c1ccc(C(=O)Nc2cc3oc4ccccc4c3cc2OC)cc1 | ? | 22% | -11 | 8%[2.32 µM] | 19* | -31%
Cc1cc(C(=O)Nc2ccc3c(c2)OCCO3)co1 | -5% | -7% | 76* | -3% | 57* | -14%
O=C1c2ccccc2S(=O)(=O)N1CCOc1ccc(F)cc1 | ? | 2% | 55 | -3% | 21* | -16%
O=C(Nc1nc(-c2nc3ccccc3s2)cs1)C1COc2ccccc2O1 (configuration not stated) | 4% | 1% | 68* | 38% | 23* | -44%
CCSc1nc(-c2ccc(OC)cc2)n(-c2nc3ccccc3s2)n1 | 0% | 1% | 12 | 25% | 17* | -13%
COc1ccc(/C=N/Nc2ncc(Br)cn2)c(OC)c1 | 1% | 0% | 51* | 13% | 46* | -14%
NC(=O)C1CCN(C(=O)c2ccc3nc(N4CCCCC4)sc3c2)CC1 | 6% | -2% | 71* | -1% | 35* | 0%
SMILES | AmpC detergent | SARS PLP yeast | Shiga inhibitor | AMA1-RON2 inh | Cycloheximide cs | AmpC inh no detg
Cc1ccccc1OCCCCn1cnc2ccccc21 | 1% | 8% | 23 | 5% | 16* | 47%
Cc1cc([N+](=O)[O-])ccc1N | 1% | -1% | . | 16% | . | -17%
COc1ccc2nc(-c3ccc(N(C)C)cc3)sc2c1 | . | . | 25* | . | 32* | .
Cc1cc(C(=O)COC(=O)c2cccnc2Cl)c(C)n1CC1CCCO1 (configuration not stated) | -3% | -6% | -11 | -12% | -3 | 3%
COc1cc(N)c(C(=O)c2nccc3cc(OC)c(OC)cc23)cc1OC | ? | 14% | -9 | -8% | -2 | -12%
Cc1ccc(Nc2nc3ccccc3o2)cc1F | -8% | 5% | 83 | 15% | 38* | -29%
O=C(/C=C/c1cccs1)NCc1ccccc1 | 0% | 0% | 41 | 2% | 35* | -21%
CC(C)(C)c1csc(NC(=O)c2cccnc2Cl)n1 | . | . | . | 10% | . | .
CSc1nc2ccsc2c(=O)n1-c1ccccc1 | 3% | 1% | -5 | -10% | 9 | -24%
CCCCNC(=O)/C(=C/c1ccco1)NC(=O)c1ccco1 | -3% | -3% | -5 | 39% | -1 | -8%
C=CCOc1ccccc1CNc1ccc2c(c1)OCCO2 | -5% | -4% | 53* | -25% | 27* | -6%
COc1ccc(CN2C(=O)CN(S(C)(=O)=O)CC2(C)C(=O)NC(C)C)cc1OC (configuration not stated) | . | . | . | -1% | . | .
COCCN=C1NN=C(c2ccc(NC(C)=O)cc2)CS1 | ? | 14% | 1 | 78% | -3 | -5%[2.29 µM]
COc1ccc(-c2nnc(-c3ccc(Br)o3)o2)cc1OC | -13% | -12% | 35 | 15% | 11* | 21%
CCN(C(=O)COC(=O)c1cc(S(=O)(=O)N2CCOCC2)c(Cl)cc1Cl)C1CCS(=O)(=O)C1 (configuration not stated) | -9% | 0% | -9 | -2% | 0 | 40%
O=C(COc1cc(Cl)c(Cl)cc1Cl)Nc1cccc(O)c1 | 0% | -3% | 115* | -1% | 38* | -38%
Cc1ccc(N=Nc2ccc(O)c(P(=O)(c3ccccc3)c3ccccc3)c2)cc1 | 2% | 0% | -6 | 0% | -1 | -50%
O=C(Nc1ccc2c(c1)OCO2)N1CCN(c2cccc(C(F)(F)F)c2)CC1 | -10% | -4% | 27* | -8% | 12* | ?
Cc1ccc(Nc2cccc(C(F)(F)F)c2)nn1 | . | . | . | -9% | . | .
O=S(=O)(Cc1nc2ccccc2s1)c1ccccc1 | 0% | -2% | 52* | 23% | 27* | -7%
Cc1ccccc1C(=O)NC(=S)N(C)C1CCCCC1 | 5% | 1% | 31* | 66% | 26* | 4%
CS(=O)(=O)N(CC(=O)N/N=C/c1cccc2c1OCCO2)c1ccccc1Br | 1% | -2% | -21 | -1% | -4 | -7%
CC(C)N=C1NN=C(c2ccc(F)cc2)CS1 | 5% | -4% | 80* | 15% | 18* | -29%
CCNC(=O)OCC(CC)NC(=O)OCC(C)C (configuration not stated) | -13% | -3% | -7 | 0% | -8 | 0%
